According to the supplement of paper PMC9334596:
“And” between values parts separate entries of the source, which are not always exact repeats. Equal values may be shown once. In all, about 5,300 compounds were measured (“PER2::LUC luminescence relative to vehicle control”: median about 0.96, highest 2% from about 1.3 on). The list comes from a sample in which the highest values are over-represented; it also holds similar structures and randomly drawn compounds.

Tested on: mPer2Luc MEF
Test: PER2::LUC luminescence relative to vehicle control (fold of vehicle); higher = higher PER2::LUC reporter signal
Conditions: 10 µM
Procedure, shortened: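 Each value gives PER2::LUC luminescence as fold of vehicle control, measured with the ONE-Glo luciferase assay system in mouse embryonic fibroblasts carrying the mPer2Luc reporter. Cells grown in DMEM with 10% FBS at 37 °C and 5% CO2 were seeded at ~3000 per well in 384-well plates. Library compounds were added at 10 μM 48 h later, and readings were taken 24 h and 30 h after treatment.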

Row | SMILES | PER2::LUC luminescence (time after treatment 24 h) | PER2::LUC luminescence (time after treatment 30 h)
1 | O=C(/C=C/c1ccc(O)c(O)c1)OCCc1ccccc1 | 0.173 | 0.361
2 | CCc1c(C(=O)NNC(=O)[C@H](O)c2cc(F)cc(F)c2)ccc(O)c1C | 1 | 0.957
3 | COc1cc(N2CCOCC2)ccc1NC(=O)c1csc(-c2cccnc2)n1 | 0.906 | 1.02
4 | CC1(C)[C@@H](O)CC[C@]2(C)[C@H]3C(=O)C=C4[C@@H]5C[C@@](C)(C(=O)O)CC[C@]5(C)CC[C@@]4(C)[C@]3(C)CC[C@@H]12 | 1.22 and 0.966 | 1.5 and 0.907
5 | CC1=C(/C=C/C(C)=C/C=C/C(C)=C/C=C/C=C(C)/C=C/C=C(C)/C=C/C2=C(C)C(=O)CCC2(C)C)C(C)(C)CCC1=O | 0.908 | 0.963
6 | CCCCC(=O)O[C@]1(C(=O)CO)[C@@H](C)C[C@H]2[C@@H]3CCC4=CC(=O)C=C[C@]4(C)[C@@]3(F)[C@@H](O)C[C@@]21C | 0.684 and 0.795 | 1.37 and 1.15
7 | COc1ccc(C(C)=O)c(O)c1 | 0.967 | 0.936
8 | COc1ccc2[nH]cc(CCNC(=O)C3CC3)c2c1 | 0.901 | 0.938
9 | CCCCCCCCOC(=O)C=Cc1ccc(OC)cc1 | 1.04 | 1.09
10 | O=C(NCCO)c1ccc2c(c1)nc(Nc1cccc(Cl)c1)c1ccncc12 | 1.03 | 0.995
11 | O=c1c(O)c(-c2ccccc2O)oc2cc(O)cc(O)c12 | 0.983 | 0.996
12 | CCCCCCCCCCCCCCCC(=O)OC/C=C(C)/C=C/C=C(C)/C=C/C1=C(C)CCCC1(C)C | 0.929 and 0.69 | 0.976 and 0.869
13 | CCCCC[C@H](O)/C=C/[C@@H]1[C@@H](C/C=C\CCCC(=O)O)[C@H](O)C[C@H]1O | 1.1 | 1.1
14 | CC(=O)O[C@H](CC(=O)O)C[N+](C)(C)C | 1.03 | 0.967
15 | O=c1ccc2cccc(O)c2[nH]1 | 1.06 | 0.957
16 | CC(C)(O)c1ccccc1Cc1ccccc1 | 0.709 | 1.18
17 | Nc1nc(NC2CC2)c2ncn([C@H]3C=C[C@@H](CO)C3)c2n1 | 1.23 and 1.48 | 1.32 and 1.75
18 | COc1cc(-c2oc3cc(O)ccc3c(=O)c2O)ccc1O | 1.13 | 1.2
19 | CC(Cc1ccccc1)(NC(=O)CN)c1ccccc1 (racemic) | 0.964 | 1.04
20 | Cc1cccc(C#Cc2ccccc2)n1 | 1.56 and 1.59 and 1.5 | 1.16 and 1.75 and 1.47
21 | CC1(C)S[C@@H]2[C@H](NC(=O)Cc3ccccc3)C(=O)N2[C@H]1C(=O)O | 1.06 and 1.17 | 1.72 and 0.949
22 | O=C(O)c1cc(N(Cc2ccccc2O)Cc2cc(O)ccc2O)ccc1O | 1.05 | 1.03
23 | CCN1C[C@H](C)n2c(c(O)c3c(=O)n(Cc4ccc(F)c(Cl)c4)nc(C(=O)NC)c32)C1=O | 1.29 | 1.16
24 | OC[C@H]1O[C@@H](O[C@@H]2[C@@H](CO)OC(O)(CO)[C@H]2O)[C@H](O)[C@@H](O)[C@H]1O (mixture of isomers) | 1.12 | 1.37
25 | N=C(N)NC(=O)c1nc(Cl)c(N)nc1N | 1.32 | 1.12
26 | CCCCCCCCCCCCCC[C@@H](O)[C@@H](O)[C@@H](CO)NC(C)=O | 1.07 | 1.04

Row | SMILES | PER2::LUC luminescence (time after treatment 24 h) | PER2::LUC luminescence (time after treatment 30 h)
27 | C=CC(C1=CC(=O)C(OC)=CC1=O)c1ccc(O)cc1 (centres undefined) | 0.816 | 0.863
28 | O=C(Nc1ccc(C(F)(F)F)cn1)c1cccc2cccnc12 | 1.02 | 1.03
29 | COC(=O)N[C@H](C(=O)NNC[C@H](O)[C@H](Cc1ccccc1)NC(=O)[C@@H](NC(=O)OC)C(C)(C)C)C(C)(C)C | 0.974 | 0.963
30 | CC(C)c1cc2c(cc1S(=O)(=O)O)[C@@]1(C)CCC[C@@](C)(C(=O)O)[C@@H]1CC2 | 1.03 | 1
31 | O=C(Nc1ccc(S(=O)(=O)Nc2ccccc2Cl)c(Cl)c1)c1ccccn1 | 0.992 | 1.06
32 | O=C(OOC(=O)c1ccccc1)c1ccccc1 | 1.2 | 0.843
33 | CC1(C)CCC[C@](C)([C@H]2CC[C@]3(C)[C@@H]2[C@H](O)C[C@@H]2[C@@]4(C)CC[C@H](O)C(C)(C)[C@@H]4CC[C@]23C)O1 | 1.02 | 1.02
34 | COc1ccc2[nH]c([S@@+]([O-])Cc3ncc(C)c(OC)c3C)nc2c1 | 1.02 and 1.01 and 1.11 | 1.01 and 0.923 and 1.08
35 | O=C(O[C@H]1[C@H](Oc2ccccc2COC(=O)C2(O)C=CCCC2=O)O[C@H](CO)[C@@H](O)[C@@H]1O)c1ccccc1 (some centres undefined) | 0.824 | 0.676
36 | O=C1CCC(c2ccccc2)(C2CCN(Cc3ccccc3)CC2)C(=O)N1 (centres undefined) | 0.825 | 0.82
37 | CCCCCCOc1ccccc1C(N)=O | 1.33 | 1.53
38 | N#Cc1nccc(Oc2cccc(-c3ccc(CN)cc3)c2)n1 | 0.994 | 1.14
39 | CC(C(=O)O)c1ccc(-c2ccccc2)c(F)c1 (centres undefined) | 1.15 | 1.06
40 | CCCCOc1ccc(OCCCN2CCOCC2)cc1 | 1.12 | 1.18
41 | CC(=O)Nc1ccc(OC(=O)c2ccccc2O)cc1 | 0.934 | 1.02
42 | COc1ccc2oc(-c3ccccc3OC)cc(=O)c2c1 | 1.38 | 1.61
43 | Cc1cccc(Oc2nc3c(C)cccn3c(=O)c2C=C(C#N)c2nc3ccccc3s2)c1 | 1 | 1.04
44 | COC(=O)C1=CO[C@@H](O[C@@H]2O[C@H](CO)[C@@H](O)[C@H](O)[C@H]2O)[C@H]2[C@@H]1C(=O)C[C@@H]2C | 0.968 | 0.979
45 | CN1CC(=O)N=C1NC(=O)Nc1cccc(Cl)c1 | 0.949 | 1.1
46 | CCCCOc1ccc(CC(=O)NO)cc1 | 1.01 | 1.01
47 | O=C(Nc1ccccc1)c1ccccc1O | 1.27 | 1.08
48 | COc1cc(C)c2c(=O)cc(-c3ccccc3)oc2c1 | 1.64 | 1.76
49 | CS(=O)(=O)c1ccc(C(=O)Nc2ccc(Cl)c(-c3ccccn3)c2)c(Cl)c1 | 1.17 | 1.14
50 | Oc1nc2cc(Cl)c(Cl)cc2nc1O | 0.684 | 0.69
51 | NCC(O)COc1cccc2ccccc12 (centres undefined) | 0.637 | 0.588
52 | CC(=O)N[C@H]1[C@H]([C@H](O)[C@H](O)CO)O[C@@](Oc2c[nH]c3ccc(Br)c(Cl)c23)(C(=O)O)C[C@@H]1O | 1 | 0.967

Row | SMILES | PER2::LUC luminescence (time after treatment 24 h) | PER2::LUC luminescence (time after treatment 30 h)
53 | CC1=CC(=O)C(C(C)C)=C/C1=N/OC(=O)c1ccccc1C | 1.11 | 0.994
54 | O=C(O)c1ccccc1C(=O)Nc1ccc(S(=O)(=O)Nc2nccs2)cc1 | 0.993 | 0.892
55 | CC1=C(/C=C/C(C)=C/C=C/C(C)=C/C=C/C=C(C)/C=C/C=C(C)/C=C/C(=O)[C@]2(C)C[C@@H](O)CC2(C)C)C(C)(C)C[C@H](O)C1 | 0.964 | 0.922
56 | CC(C)CCCC(C)C1CCC2C3CCC4CC(O)CCC4(C)C3CCC12C (centres undefined) | 0.978 | 0.951
57 | COc1cccc(NCC(O)Cn2c3ccc(Br)cc3c3cc(Br)ccc32)c1 (stereo in doubt) | 0.88 | 0.955
58 | COc1ccc(-c2cc(=O)c3c(OC)c(OC)c(OC)cc3o2)cc1OC | 0.736 | 0.843
59 | CCN(CC)CCOc1ccc(Cc2ccccc2)cc1 | 0.811 | 0.893
60 | O=C1/C(=C/c2cccs2)CCC/C1=C\c1cccs1 | 1.5 | 1.67
61 | COc1ccc(-c2coc3c(O)c(O)c(OC)cc3c2=O)cc1 | 1.31 | 1.23
62 | O=c1[nH]c(C2CCCN2)nc2c1oc1ccc(Cl)cc12 (centres undefined) | 1.22 | 1.29
63 | NCCCCCCCCCCNCCCN | 0.962 | 0.892
64 | COc1ccc(C(OCCN2CCC[C@H](C(=O)O)C2)(c2ccc(OC)cc2)c2ccc(OC)cc2)cc1 | 0.855 | 1.04
65 | S=C(Nc1ccccc1)Nc1nccs1 | 1.46 | 1.58
66 | C=CC1=C(C)C2=CC3=NC(=C(CC(=O)O)C4=NC(=C(C)C4=C(O)O)C=c4[nH]c(c(C)c4CC)=CC1=N2)C(CCC(=O)O)C3C (centres undefined) | 0.911 | 0.984
67 | CC(C)CC[C@@H](O)[C@](C)(O)[C@H]1CC[C@@]2(O)C3=CC(=O)[C@]4(O)C[C@@H](O)[C@@H](O)C[C@]4(C)[C@H]3[C@H](O)C[C@]12C | 1.22 | 1.26
68 | FC(F)(F)COB(OCC(F)(F)F)OCC(F)(F)F | 0.958 | 1
69 | C/C=C\c1ccc(OC)cc1 | 1 | 1.03
70 | O=C(O)c1c[nH]c(=O)cn1 | 1.08 | 0.999
71 | COc1cc2ncnc(N(C)c3cccc(Br)c3)c2cc1OC | 0.83 | 0.741
72 | Nc1ccc(C(=O)Oc2ccccc2)c(O)c1 | 0.958 | 1.54
73 | COc1ccccc1C(=O)Nc1cc2c(cc1N1CCCCC1)n(C)c(=O)n2C | 0.765 | 0.829
74 | CC(C)C[C@H](NC(=O)[C@H](CCC(N)=O)NC(=O)[C@H](CCCCN)NC(=O)[C@H](CCC(N)=O)NC(=O)[C@@H](N)CCC(=O)O)C(=O)N[C@@H](CCC(N)=O)C(=O)O | 1.03 | 0.938
75 | COc1ccnc(C[S+]([O-])c2nc3cc(OC(F)F)ccc3[nH]2)c1OC (centres undefined) | 0.944 and 1.32 | 1.01 and 0.991
76 | COc1cc(Nc2nc3c(s2)CCCC3c2ccc(F)cc2)ccc1-n1cnc(C)c1 (centres undefined) | 1.05 | 1.02
77 | CCC(=O)OCC(=O)[C@@]1(OC(=O)CC)[C@@H](C)C[C@H]2[C@@H]3CCC4=CC(=O)C=C[C@]4(C)[C@@]3(F)[C@@H](O)C[C@@]21C | 0.454 and 0.475 | 1.01 and 0.98
